# According to PubChem BioAssay (Tox21):
# Inconclusive results are not listed. A number with no mark means an inactive call. Active and inactive are the calls of the source. Calls come from the whole dose curve.
# Target: Muscarinic acetylcholine receptor M1 (Homo sapiens) (UniProt P11229)
# Experiment: Cholinergic receptor muscarinic 1 (CHRM1) small molecule antagonists, cell-based qHTS assay (AID 1963588); note: nearly all actives have a fitted effect of over 40% in size
# Conditions: CHRM1-CHO antagonist mode, calcium flux fluorescence; series mostly up to 61.5 µM; activity, negative = inhibition: at the top concentration
# From the text: National Center for Advancing Translational Sciences [NCATS]
# Division of Preclinical Innovation [DPI]
# U.S. Environmental Protection Agency [EPA]
# National Institutes of Environmental Health Sciences [NIEHS]
# National Toxicology Program [NTP]
# U.S. Food and Drug Administration [FDA]
# The CHRM1 is a muscarinic receptor. This receptor plays a crucial role in learning and memory processes and has long been identified as a promising therapeutic target for the improvement of cognitive decline in Alzheimer's disease (AD). The CHRM1-CHO cell line stably expressing human muscarinic acetylcholine receptor M1 (CHRM1) can be used for screening agonists and antagonists of interactions between CHRM1 and its ligands. The CHRM1-CHO Calcium Flux Assay is a homogeneous fluorescence-based assay for detecting the intracellular calcium level using FDSS kinetic plate reader system.
# Tox21 Assay Protocol Summary:
# CHRM1-CHO cells were dispensed at 1000 cells/3uL/well in 1536-well black-clear bottom plates using a Multidrop Dispenser. After the assay plates were incubated at a 37 C/5% CO2 incubator for 18 h, 3 uL of Dye Loading Buffer was transferred to the assay plate by a Flying Reagent Dispenser. The assay plates were incubated at 37 C for 1h. For antagonist mode, 23 nL of compounds dissolved in DMSO, positive controls or DMSO only was transferred to the assay plate by a pin tool. After 5 min incubation at room temperature, 1.5 uL of acetylcholine at 50nM was added to each well. The fluorescence intensity in the plates was measured using FDSS 7000EX kinetic plate reader for 3 min at 1 sec intervals. Each test compound was measured at 15 concentrations in three independent runs.
# % is set by controls: 0 for no effect and ±100 for the full control effect.
# Chain of Muscarinic acetylcholine receptor M1 (Homo sapiens) (P11229 whole entry, looked up): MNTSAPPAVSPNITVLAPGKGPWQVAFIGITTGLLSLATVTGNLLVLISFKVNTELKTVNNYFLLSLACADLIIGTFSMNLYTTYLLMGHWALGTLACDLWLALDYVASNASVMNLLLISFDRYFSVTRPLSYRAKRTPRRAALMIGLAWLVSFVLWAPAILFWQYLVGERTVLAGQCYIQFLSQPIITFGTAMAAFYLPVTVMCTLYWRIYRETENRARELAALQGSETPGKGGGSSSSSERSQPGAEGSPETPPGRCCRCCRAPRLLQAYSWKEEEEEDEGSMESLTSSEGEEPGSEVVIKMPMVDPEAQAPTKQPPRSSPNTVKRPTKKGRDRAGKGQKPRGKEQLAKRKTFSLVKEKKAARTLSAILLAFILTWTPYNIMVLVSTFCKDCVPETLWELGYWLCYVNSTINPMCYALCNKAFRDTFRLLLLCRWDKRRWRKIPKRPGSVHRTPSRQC
SMILES,"activity, negative = inhibition",Potency
ClC/C=C\CCl,-3.34%,–
CCCC(=O)CC,-20.6%,–
COc1cc2c(Nc3ccc(Br)cc3F)ncnc2cc1OCC1CCN(C)CC1,10.5% [at 28.3 µM],–
O=C(O)c1cccc(C(F)(F)F)c1,17.3%,–
CC1=C(O)C(=O)OC1C (stereo not given),-0.67%,–
Nc1nccs1,-0.268%,–
CCCCC(CC)COC(=O)CCCCCCCC(=O)OCC(CC)CCCC (stereo not given),–,inactive
FC(F)(F)c1ccccc1,35.6%,–
CCCCC(CC)COP(=O)(O)OCC(CC)CCCC (stereo not given),–,inactive
CC1=CC(C)C(C=O)CC1 (stereo not given),14.1%,–
CCn1c2ccccc2c2ccccc21,-14.9%,–
O=C(c1ccc2c(c1)C(=O)OC2=O)c1ccc2c(c1)C(=O)OC2=O,8.78%,–
Cc1ccc(C=O)cc1,-2.25% [at 28.3 µM],–
Fc1c(F)c(F)c(Br)c(F)c1F,9.88%,–
c1ccc(CCCc2ccncc2)cc1,-1.05%,–
O=C(NCN1CCOCC1)c1cnccn1,-10.6% [at 28.3 µM],–
O=C(O[C@@H](C(=O)O)[C@@H](OC(=O)c1ccccc1)C(=O)O)c1ccccc1,-4.75%,–
CCCCC(CC)COC(C)=O (stereo not given),–,inactive
O=S(=O)(Oc1ccc(Cl)cc1Cl)c1ccccc1,–,inactive
CC(C)COC(=O)c1ccccc1O,7.95%,–

SMILES,"activity, negative = inhibition",Potency
COc1ccc(N=[N+]([O-])c2ccc(OC)cc2)cc1,-15.7%,–
COc1cccc(Br)c1,2.56%,–
CC(C)C(=O)c1ccccc1,36%,–
N[C@@H](Cc1c[nH]c2ccc(O)cc12)C(=O)O,–,inactive
CC(=O)S[C@H](C(=O)N[C@H]1Cc2ccccc2[C@H]2CCC[C@@H](C(=O)O)N2C1=O)C(C)C,3.63%,–
CCN(CC#N)c1cccc(C)c1,2.16%,–
CCC(C)NC(N)=O (stereo not given),11.2%,–
CC(=O)Oc1ccccc1C(=O)Nc1ncc([N+](=O)[O-])s1,–,inactive
N#CCN(CC#N)CCN(CC#N)CC#N,0.639%,–
O=c1[nH]c2cc(C(F)(F)F)c(N3CCOCC3)cc2n(CP(=O)(O)O)c1=O,-16.9% [at 28.3 µM],–
COC(=O)c1cc(Cl)ccc1NS(=O)(=O)C(F)(F)F,25% [at 28.3 µM],–
CC(C)(C)C(=O)OCOC(=O)C1N2C(=O)CC2S(=O)(=O)C1(C)C (stereo not given),3.37% [at 28.3 µM],–
N#CC1(c2ccc(F)cc2)CCC(=O)CC1,-1.61% [at 28.3 µM],–
CCCCCCCCCCCCCCCC(=O)OC,-19.7% [at 12.6 µM],–
C#CC(C)(O)CC(C)C (stereo not given),31.4%,–
[K+],-13.6%,–
O=S(=O)(O)CC(O)CCl (stereo not given),2%,–
Clc1nc(Cl)c(Cl)c(Cl)c1Cl,–,inactive
CC(=O)OC1CC(C)OC(C)O1 (stereo not given),–,inactive
ON(Cc1ccccc1)Cc1ccccc1,15.3%,–
